Data as given in PubChem BioAssay (EPA / NIEHS).
Results filed as inconclusive are left out. Calls of active or inactive are those of the source. The calls were made as follows, unless noted: active = hit-call score of the fitted dose curve at least 0.9, where 1 is the maximum; inactive = score below 0.9.

How the values were obtained:
[1] = biological target: human RAR-related Orphan Receptor gamma (RORg), RORC (gene 6097) (UniProt P51449); test: ATG_RORg_TRANS: Attagene TRANS-FACTORIAL HepG2 Assay for human RAR-related Orphan Receptor gamma (RORg) (AID 2283011; active = hit-call score of the fitted dose curve at least 0.9, where 1 is the maximum)
human RAR-related Orphan Receptor gamma (RORg), RORC (gene 6097), sequence (P51449 whole entry, looked up, the tested form may be a part): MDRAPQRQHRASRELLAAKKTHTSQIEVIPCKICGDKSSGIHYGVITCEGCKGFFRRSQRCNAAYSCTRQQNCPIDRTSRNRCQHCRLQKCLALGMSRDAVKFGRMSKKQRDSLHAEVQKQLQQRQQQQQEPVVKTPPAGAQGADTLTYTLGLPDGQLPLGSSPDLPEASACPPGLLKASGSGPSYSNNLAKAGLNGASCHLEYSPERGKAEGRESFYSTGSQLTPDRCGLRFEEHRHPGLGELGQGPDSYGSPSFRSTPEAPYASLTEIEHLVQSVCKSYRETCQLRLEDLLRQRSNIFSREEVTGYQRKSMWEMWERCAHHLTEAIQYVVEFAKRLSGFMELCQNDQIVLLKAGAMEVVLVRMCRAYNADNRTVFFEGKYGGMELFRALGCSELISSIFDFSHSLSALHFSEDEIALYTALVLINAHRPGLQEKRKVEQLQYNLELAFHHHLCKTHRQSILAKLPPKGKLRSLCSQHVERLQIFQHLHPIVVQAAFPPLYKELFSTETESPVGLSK
Outline: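 Activity is scored as increase in GAL4-UAS reporter mRNA over DMSO, detected by fluorescent RT-PCR and capillary electrophoresis in HepG2 cells transiently expressing a RORg-Gal4 chimera, 24 h after dosing.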

[2] = biological target: Retinoic acid receptor RXR-alpha (Homo sapiens) (UniProt P19793); test: ATG_RXRa_TRANS: Attagene TRANS-FACTORIAL HepG2 Assay for human Retinoid X Receptor alpha (RXRa) (AID 2283012; active = hit-call score of the fitted dose curve at least 0.9, where 1 is the maximum)
Retinoic acid receptor RXR-alpha (Homo sapiens), sequence (P19793 whole entry, looked up, the tested form may be a part): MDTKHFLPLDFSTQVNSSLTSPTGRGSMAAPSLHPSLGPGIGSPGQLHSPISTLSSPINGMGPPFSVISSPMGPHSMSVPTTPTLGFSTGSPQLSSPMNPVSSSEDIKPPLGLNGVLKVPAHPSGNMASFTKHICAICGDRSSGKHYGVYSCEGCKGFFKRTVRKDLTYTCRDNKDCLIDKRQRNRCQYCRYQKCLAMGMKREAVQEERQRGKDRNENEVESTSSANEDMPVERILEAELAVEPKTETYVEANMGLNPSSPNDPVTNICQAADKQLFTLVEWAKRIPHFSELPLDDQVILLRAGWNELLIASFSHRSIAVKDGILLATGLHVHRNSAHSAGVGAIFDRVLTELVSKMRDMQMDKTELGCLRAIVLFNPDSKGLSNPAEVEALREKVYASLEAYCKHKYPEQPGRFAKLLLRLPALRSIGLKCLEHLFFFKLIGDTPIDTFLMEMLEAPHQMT
Outline: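 HepG2 cells transiently transfected with multiplexed GAL4-UAS reporter units and chimeric NR-GAL4 fusions, dosed 24 h. Reporter mRNA measured by RT-PCR, FAM labelling, HpaI digestion and capillary electrophoresis; gain-of-signal fitted relative to DMSO baseline.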

[3] = biological target: human Retinoid X Receptor beta (RXRb), RXRB (gene 6257) (UniProt P28702); test: ATG_RXRb_TRANS: Attagene TRANS-FACTORIAL HepG2 Assay for human Retinoid X Receptor beta (RXRb) (AID 2283013; active = hit-call score of the fitted dose curve at least 0.9, where 1 is the maximum)
human Retinoid X Receptor beta (RXRb), RXRB (gene 6257), sequence (P28702 whole entry, looked up, the tested form may be a part): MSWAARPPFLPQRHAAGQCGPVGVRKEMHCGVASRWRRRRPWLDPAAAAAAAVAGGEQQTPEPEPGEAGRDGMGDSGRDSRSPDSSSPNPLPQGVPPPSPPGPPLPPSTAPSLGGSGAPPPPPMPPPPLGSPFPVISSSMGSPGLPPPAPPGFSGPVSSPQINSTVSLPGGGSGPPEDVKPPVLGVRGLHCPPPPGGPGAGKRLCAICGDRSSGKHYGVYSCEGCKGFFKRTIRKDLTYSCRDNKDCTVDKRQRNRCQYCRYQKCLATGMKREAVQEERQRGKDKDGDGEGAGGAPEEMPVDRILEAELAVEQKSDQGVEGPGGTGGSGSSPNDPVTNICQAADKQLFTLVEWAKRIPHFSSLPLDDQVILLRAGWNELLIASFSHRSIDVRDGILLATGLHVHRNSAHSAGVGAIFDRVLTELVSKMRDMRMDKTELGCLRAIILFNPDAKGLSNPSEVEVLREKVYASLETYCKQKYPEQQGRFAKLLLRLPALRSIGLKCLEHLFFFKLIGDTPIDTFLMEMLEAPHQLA
Outline: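 HepG2 cells transiently transfected with multiplexed reporter units driven by GAL4-UAS and exogenous chimeric NR-Gal4 proteins; treated 24 h. Reporter mRNA measured by RT-PCR, 6-FAM labelling and capillary electrophoresis; gain-of-signal fitted versus DMSO baseline.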

[4] = biological target: human Thyroid Receptor alpha (THRa1), THRA (gene 7067) (UniProt P10827); test: ATG_THRa1_TRANS: Attagene TRANS-FACTORIAL HepG2 Assay for human Thyroid Receptor alpha (THRa1) (AID 2283014; active = hit-call score of the fitted dose curve at least 0.9, where 1 is the maximum)
human Thyroid Receptor alpha (THRa1), THRA (gene 7067), sequence (P10827 whole entry, looked up, the tested form may be a part): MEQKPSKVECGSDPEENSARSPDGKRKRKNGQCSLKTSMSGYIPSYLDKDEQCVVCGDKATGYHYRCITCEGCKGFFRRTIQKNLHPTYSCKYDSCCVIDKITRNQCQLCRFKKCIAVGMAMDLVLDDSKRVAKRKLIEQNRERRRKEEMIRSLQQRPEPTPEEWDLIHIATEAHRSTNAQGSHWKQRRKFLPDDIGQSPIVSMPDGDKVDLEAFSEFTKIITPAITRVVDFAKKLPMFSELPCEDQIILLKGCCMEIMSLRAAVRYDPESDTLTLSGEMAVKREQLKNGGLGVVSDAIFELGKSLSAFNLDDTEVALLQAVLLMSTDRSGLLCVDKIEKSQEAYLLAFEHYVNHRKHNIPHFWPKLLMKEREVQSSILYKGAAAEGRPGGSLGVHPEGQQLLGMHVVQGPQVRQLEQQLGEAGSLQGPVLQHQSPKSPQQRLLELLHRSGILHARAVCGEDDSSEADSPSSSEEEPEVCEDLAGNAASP
Outline: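 First, HepG2 cells receive multiple GAL4-UAS reporter units and the chimeric receptor. They are then dosed for 24 h, after which RNA is reverse-transcribed, amplified, labelled, HpaI-cut and sized by capillary electrophoresis; gain relative to DMSO is scored.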

[5] = read-out: E-selectin (Homo sapiens) (UniProt P16581); test: BSK_3C_Eselectin: BioMAP Diversity Plus: 3C Assay for Eselectin Biomarker Activity (AID 2283015); conditions: primary human endothelial cells (HUVEC); actives raise or lower the signal;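 also: cell surface E-selectin protein quantified by ELISA 24 h after dosing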
Outline: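 Human vascular endothelium from umbilical vein is exposed to test chemicals for 24 h. E-selectin levels are read by ELISA and compared with DMSO controls.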

[6] = read-out: Interleukin-1 alpha (IL1a), IL1A (gene 3552); test: BSK_BE3C_IL1a: BioMAP Diversity Plus: BE3C Assay for Interleukin-1 alpha (IL1a) Biomarker Activity (AID 2283016); conditions: primary human bronchial epithelial cells; actives raise or lower the signal
Outline: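 Human primary bronchial epithelial cells (BE3C system) were dosed with compound and IL-1a measured by ELISA 24 h later. Activity was fitted bidirectionally against DMSO baseline; cytotoxicity was tracked in parallel cultures by SRB total-protein staining.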

[7] = read-out: Monocyte Chemoattractant Protein-1 (MCP1), CCL2 (gene 6347); test: BSK_3C_MCP1: BioMAP Diversity Plus: 3C Assay for Monocyte Chemoattractant Protein-1 (MCP1) Biomarker Activity (AID 2283017); conditions: primary human endothelial cells (HUVEC); actives raise or lower the signal
Outline: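 Endothelial cells from human umbilical vein are dosed with chemical, cultured 24 h, then assayed for MCP-1 by ELISA; both increases and decreases are modelled against DMSO controls.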

[8] = read-out: Monocyte Chemoattractant Protein-1 (MCP1), CCL2 (gene 6347); test: BSK_4H_MCP1: BioMAP Diversity Plus: 4H Assay for Monocyte Chemoattractant Protein-1 (MCP1) Biomarker Activity (AID 2283018); conditions: primary human endothelial cells (HUVEC); actives raise or lower the signal
Outline: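 Human umbilical vein endothelial cells (4H system) dosed with chemical; MCP-1 measured by ELISA 24 h after dosing. Bidirectional curve fitting against DMSO negative control as baseline; parallel SRB total-protein staining tracks overt cytotoxicity.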

[9] = read-out: Interleukin-8 (IL8), CXCL8 (gene 3576); test: BSK_3C_IL8: BioMAP Diversity Plus: 3C Assay for Interleukin-8 (IL8) Biomarker Activity (AID 2283020); conditions: primary human endothelial cells (HUVEC); actives raise or lower the signal
Outline: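 Primary human umbilical vein endothelial cells (3C system) were exposed to test chemical for 24 h, then IL-8 was quantified by ELISA. Responses were fitted bidirectionally against DMSO vehicle as baseline.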

[10] = read-out: Monokine induced gamma interferon (MIG), CXCL9 (gene 4283); test: BSK_3C_MIG: BioMAP Diversity Plus: 3C Assay for Monokine induced gamma interferon (MIG) Biomarker Activity (AID 2283021); conditions: primary human endothelial cells (HUVEC); actives raise or lower the signal
Outline: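 Primary human umbilical vein endothelial cells in the 3C system were exposed to chemical for 24 h, after which MIG was quantified by ELISA. Activity was fitted bidirectionally against DMSO as negative control and baseline.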

[11] = BSK_3C_SRB: Viability Assessment in the BioMAP Diversity Plus: 3C Assay (AID 2283023); conditions: primary human endothelial cells (HUVEC);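 also: fitted both ways against DMSO so a hit may be signal rise or drop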
Outline: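 Cells were dosed with chemical, cultured 24 h, fixed with 10% TCA, stained with 0.1% SRB and read at 560 nm. Human umbilical vein endothelium was used; DMSO served as negative control and baseline.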

[12] = read-out: Matrix Metallopeptidase 1 (MMP1), MMP1 (gene 4312); test: BSK_BE3C_MMP1: BioMAP Diversity Plus: BE3C Assay for Matrix Metallopeptidase 1 (MMP1) Biomarker Activity (AID 2283024); conditions: primary human bronchial epithelial cells; actives raise or lower the signal
Outline: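 Primary human bronchial epithelial cells were dosed with test chemicals, and MMP1 levels were measured by ELISA 24 h later. Data were fitted bidirectionally against DMSO as the negative control and activity baseline.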

[13] = BSK_3C_Vis: BioMAP Diversity Plus: 3C Assay for Morphology Visualization (AID 2283025); conditions: primary human endothelial cells (HUVEC);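 also: fitted both ways so gain or loss versus DMSO counts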
Outline: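 Human umbilical vein endothelial cells in the 3C system were imaged by light microscopy 24 h after chemical dosing to record cell morphology. Activity was fitted bidirectionally against DMSO as negative control and baseline; the endpoint serves as a background control.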

[14] = read-out: Pselectin, SELP (gene 6403); test: BSK_4H_Pselectin: BioMAP Diversity Plus: 4H Assay for Pselectin Biomarker Activity (AID 2283026); conditions: primary human endothelial cells (HUVEC); actives raise or lower the signal
Outline: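 Primary human umbilical vein endothelial cells were exposed to test chemical for 24 h, then cell-surface P-selectin was quantified by ELISA. Activity was fitted bidirectionally against DMSO as negative control and baseline.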

[15] = BSK_4H_SRB: Viability Assessment in the BioMAP Diversity Plus: 4H Assay (AID 2283027); conditions: primary human endothelial cells (HUVEC);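 also: cells exposed to compound for 24 h before staining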
Outline: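 Human umbilical vein endothelial cells, 24 h after chemical dosing; total protein measured by 0.1% sulforhodamine B staining after 10% TCA fixation, read at 560 nm. Bidirectional fitting against DMSO.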

[16] = BSK_BE3C_SRB: Viability Assessment in the BioMAP Diversity Plus: BE3C Assay (AID 2283028); conditions: primary human bronchial epithelial cells
Outline: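 Overt cytotoxicity was assessed as total protein in confluent human primary bronchial epithelial cultures 24 h after chemical addition, using 0.1% sulforhodamine B staining read at 560 nm.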

[17] = read-out: Thrombomodulin, THBD (gene 7056); test: BSK_3C_Thrombomodulin: BioMAP Diversity Plus: 3C Assay for Thrombomodulin Biomarker Activity (AID 2283029); conditions: primary human endothelial cells (HUVEC); actives raise or lower the signal
Outline: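 Primary human umbilical vein endothelial cells (3C system) were exposed to chemical for 24 h, then thrombomodulin levels were measured by ELISA. Activity was fitted bidirectionally against the DMSO negative control as baseline.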

[18] = read-out: Human Leukocyte Antigen - DR isotype (HLADR), HLA-DRA (gene 3122); test: BSK_3C_HLADR: BioMAP Diversity Plus: 3C Assay for Human Leukocyte Antigen - DR isotype (HLADR) Biomarker Activity (AID 2283019); conditions: primary human endothelial cells (HUVEC); actives raise or lower the signal
Outline: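 Endothelial cells from human umbilical vein are treated with test chemical; after 24 h, HLA-DR levels are measured by ELISA. Data are fitted in both directions using DMSO as the baseline.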

[19] = biological target: human Vitamin D Receptor (VDR), VDR (gene 7421) (UniProt P11473); test: ATG_VDR_TRANS: Attagene TRANS-FACTORIAL HepG2 Assay for human Vitamin D Receptor (VDR) (AID 2283022; active = hit-call score of the fitted dose curve at least 0.9, where 1 is the maximum)
human Vitamin D Receptor (VDR), VDR (gene 7421), sequence (P11473 whole entry, looked up, the tested form may be a part): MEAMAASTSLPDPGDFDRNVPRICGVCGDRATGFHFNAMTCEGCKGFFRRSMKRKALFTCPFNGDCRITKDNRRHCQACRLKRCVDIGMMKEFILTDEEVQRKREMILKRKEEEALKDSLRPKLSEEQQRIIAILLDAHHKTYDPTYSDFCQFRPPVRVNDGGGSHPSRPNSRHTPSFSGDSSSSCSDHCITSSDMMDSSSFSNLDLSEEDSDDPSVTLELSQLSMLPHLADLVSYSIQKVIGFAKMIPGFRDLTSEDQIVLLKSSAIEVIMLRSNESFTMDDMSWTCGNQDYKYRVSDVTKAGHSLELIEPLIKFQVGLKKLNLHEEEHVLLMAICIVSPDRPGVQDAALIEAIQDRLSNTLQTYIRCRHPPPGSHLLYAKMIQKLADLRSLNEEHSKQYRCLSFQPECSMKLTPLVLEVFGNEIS
Outline: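 Fluorescence of labelled reporter cDNA fragments, resolved by capillary electrophoresis, gives mRNA induction after 24 h treatment of HepG2 cells carrying transfected Gal4-fusion reporter units. Activity is fitted in the positive direction with DMSO as baseline.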

Measured: AC50

E-selectin (Homo sapiens), sequence (P16581 whole entry, looked up): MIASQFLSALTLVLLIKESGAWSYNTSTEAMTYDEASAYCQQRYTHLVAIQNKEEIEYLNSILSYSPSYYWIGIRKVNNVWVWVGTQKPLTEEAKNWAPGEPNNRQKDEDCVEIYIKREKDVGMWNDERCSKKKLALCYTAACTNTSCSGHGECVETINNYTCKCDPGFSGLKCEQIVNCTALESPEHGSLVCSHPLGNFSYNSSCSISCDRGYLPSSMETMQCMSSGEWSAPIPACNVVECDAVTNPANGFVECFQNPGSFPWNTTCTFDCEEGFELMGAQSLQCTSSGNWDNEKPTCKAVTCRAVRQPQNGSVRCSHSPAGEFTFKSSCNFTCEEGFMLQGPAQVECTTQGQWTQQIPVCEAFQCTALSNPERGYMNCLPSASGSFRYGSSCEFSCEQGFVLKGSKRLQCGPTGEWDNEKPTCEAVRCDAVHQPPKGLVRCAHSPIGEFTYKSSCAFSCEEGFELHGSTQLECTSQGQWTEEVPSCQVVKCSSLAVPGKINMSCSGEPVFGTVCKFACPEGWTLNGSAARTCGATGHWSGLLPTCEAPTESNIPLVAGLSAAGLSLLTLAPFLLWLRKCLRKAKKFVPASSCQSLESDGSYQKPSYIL

C[N+]1(C)CCCCC1
not listed: [18] | [19]
inactive: all other assays above

CCNc1nc(Cl)nc(NC(C)(C)C#N)n1
not listed: [4] | [19]
inactive: all other assays above

CC(C)[C@H](C(=O)O[C@H](C#N)c1cccc(Oc2ccccc2)c1)c1ccc(Cl)cc1
active: [11] 5.72 µM
not listed: [16] | [18] | [19]
inactive: all other assays above

FC(F)C(F)(F)OCC(Cn1cncn1)c1ccc(Cl)cc1Cl (centres undefined)
active: [8] 23.2 µM | [18] 26.9 µM | [11] 20 µM | [13] 39 µM | [14] 33.7 µM
not listed: [1] | [3] | [19]
inactive: all other assays above

CC(COc1ccc(Oc2ccccc2)cc1)Oc1ccccn1 (centres undefined)
active: [11] 20 µM
not listed: [2] | [3] | [4] | [18]
inactive: all other assays above

Cc1cc(C2CC2)nc(Nc2ccccc2)n1
active: [3] 75.3 µM | [4] 64 µM | [7] 32.1 µM | [8] 17.8 µM | [11] 24.8 µM | [13] 37.5 µM | [17] 33.7 µM
not listed: [18]
inactive: all other assays above
